Bioassay records (PubChem BioAssay)
Only some compounds are listed: those with a hit (about 3.8% of all), similar ones and a draw of the others.
Sfp PPTase inh – Sfp phosphopantetheinyl transferase inhibition; Potency, µM, for the others: largest response in the series, negative = inhibition, most hits filed as inhibitors; 310,000 tested, 3.5% active; Biochemical Sfp PPTase activity, qHTS; AID 1490;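 further: the enzyme is Sfp with the accession as filed and its product quenches rhodamine fluorescence; 0% = enzyme reaction without inhibitor and -100% = no enzyme wells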
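Fluorescence-quenching assay: 15 nM Sfp-PPTase preincubated 15 min at room temperature with compound, then 5 uM rhodamine-CoA and 12.5 uM BHQ-2-labelled YbbR peptide added. Fluorescence (ex 525/em 598 nm) read at start and after 30 min; difference gives rate.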
TrxR1 substrate – rat thioredoxin reductase 1 substrate activity. O89049. AID 588456. Potency, µM (titrated, usually from 114 µM), for the others: at the top dose activity change, negative = substrate turnover. 390,000 tested, 0.01% active. purified TrxR1 substrate turnover, NADPH consumption readout; further: nearly all actives have a fitted effect of over 50% in size
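Rat TrxR1, dispensed at 90 nM, was prereduced with 400 uM NADPH (final) for 5 min at ~22 deg C, then incubated with compound 15 min before 400 uM selenite. A first-read NADPH fluorescence drop versus no-compound background flagged substrates.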
GLS inh – glutaminase GLS (human) inhibition | GLS enzymatic activity, qHTS titration | Potency, µM (titrated, usually from 45.5 µM), for the others: at the top dose activity change, negative = inhibition, hits mostly inhibitors | 410,000 tested, 0.21% active | AID 624170
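Two-point fluorescence kinetic (t0, 30 min RT) for hKGA; glutamate detected via glutamate oxidase–HRP–Amplex Red. Substrate: 1 mM L-glutamine solution; buffer 45 mM KH2PO4, pH 8.2.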
GCN5L2 inh – GCN5L2 (KAT2A) acetyltransferase inhibition | Potency, µM (highest dose often 58.9 µM), for inactives: at the top dose activity change, negative = inhibition, actives largely listed as inhibitors | GCN5L2 HAT assay, ThioGlo1 CoA-SH fluorescence | Q92830 | 390,000 tested, 0.21% active
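ThioGlo1-coupled HAT assay: 20nM GCN5L2, 70uM acetyl-CoA, 75uM H3(1-25) peptide, pH 7.5. Fluorescence read at 340/540nm at start and after 20 min at room temperature.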
VDR inh – vitamin D3 receptor (human) inhibition. P11473. VDR-SRC2-3 peptide fluorescence polarization, 2 h. Potency, µM, inactives show max response, negative = inhibition, usual class: inhibitors. 400,000 tested, 0.93% active
Target sequence (P11473 whole entry, looked up): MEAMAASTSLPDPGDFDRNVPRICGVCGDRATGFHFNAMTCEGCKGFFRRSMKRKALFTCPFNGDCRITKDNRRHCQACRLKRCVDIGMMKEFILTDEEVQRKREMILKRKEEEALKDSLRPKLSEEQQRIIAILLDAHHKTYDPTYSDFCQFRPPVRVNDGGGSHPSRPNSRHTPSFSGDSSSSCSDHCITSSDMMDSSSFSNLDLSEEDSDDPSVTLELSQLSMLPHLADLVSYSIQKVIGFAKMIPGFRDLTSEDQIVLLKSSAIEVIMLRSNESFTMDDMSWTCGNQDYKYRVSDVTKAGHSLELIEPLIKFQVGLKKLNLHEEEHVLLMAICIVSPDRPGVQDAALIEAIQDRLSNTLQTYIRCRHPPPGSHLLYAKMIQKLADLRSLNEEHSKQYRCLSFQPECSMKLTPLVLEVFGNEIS
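Two reagent solutions held at 4 deg C in the dark were dispensed, compounds pinned at 23 nl, and the mixture incubated 2 h at room temperature. Read-out: fluorescence polarization of VDR–SRC2-3 peptide binding.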
rTrxR1 inhibitor – blocks rat thioredoxin reductase 1; recombinant rTrxR1, NADPH fluorescence consumption, selenite substrate; Potency, µM (titrated, usually from 114 µM), without a hit: at the top dose activity change, negative = inhibition, usual class: inhibitors; O89049; AID 588453; 390,000 tested, 1% active; further: nearly all actives have a fitted effect of over 65% in size
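Rat TrxR1 (90 nM in the dispensed reagent) was pre-reduced with 400 uM NADPH for 5 min at room temperature, then incubated with compound for 15 min. After 400 uM selenite was added, NADPH fluorescence (Ex 340/Em 450 nm) was followed for 8 min.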
Starred values were filed as active, the others as inactive; ? = inconclusive; . = no result shown; [ ] = remark or other dose. The call rests on the fitted dose curve; in most records, active means well fitted curve in the direction sought with a large enough effect; inconclusive means small, poorly fitted or top-dose-only effect, or another doubt; inactive means no such curve, though single readings can be large; an effect the other way counts as inactive or inconclusive. Unless noted, on the % scale 0 is the no-effect control and ±100 the full control effect; potency means the concentration at half of the fitted maximal effect.

SMILES	Sfp PPTase inh	TrxR1 substrate	GLS inh	GCN5L2 inh	VDR inh	rTrxR1 inhibitor
CC(C)C(C(=O)O)N1C(=O)/C(=C/c2cccn2C)SC1=S (configuration not stated)	-3.9%	-24.2%	-13.3%	-5.5%	2.3%	9.5%[57.1 µM]
CCCCCCCCn1cnc2c(N)c(C)c(C)cc21	-9.1%	-12.4%	-8.6%	-20.2%	3.0%	2.9%
Cc1ccc(S(=O)(=O)c2ncccc2N)cc1	11.2%	5.2%[2.29 µM]	-16.6%	-5.2%	-11.1%	16.9%[2.29 µM]
CC(C)c1ccc(O)c(NC(=S)NC(=O)c2cccnc2)c1	1.2%	8.3%[57.1 µM]	-22.8%	-8.2%	1.6%	24.4%[57.1 µM]
Cc1cccc(-n2c(-c3ccncc3)n[nH]c2=S)c1	79.4µM*	-3.8%	12.9%	-8.0%	-7.9%	-26.7%
CCN(CC(=O)Nc1cccc(C(C)=O)c1)S(=O)(=O)c1ccc(OC)cc1	15.2%	4.8%[57.1 µM]	5.3%	-5.5%	4.2%	-1.3%[57.1 µM]
Cc1nn(CCOc2ccccc2)c(=O)n1-c1ccc(F)cc1	-3.6%	-5.1%	-10.8%	53.2%	-5.0%	5.8%
COc1ccc2c(c1)c1nc3ccccc3nc1n2Cc1ccc(OC(C)C)c(OC)c1	14.1µM*	-18.4%	-1.4%	0.6%	-18.6%	-14.7%
CCOc1ccc(CCNC(=O)CS(=O)Cc2nc(-c3ccc(C)cc3)oc2C)cc1 (configuration not stated)	-2.7%	-10.2%[57.1 µM]	-11.9%	-1.8%	-4.9%	-8.1%[57.1 µM]
O=c1ccc2c(-c3ccccc3)c3ccc(O)cc3oc-2c1	31.6µM*	-2.9%[57.1 µM]	-28.6%	?	?	-7.9%[57.1 µM]
CSCC[C@H](NC(=O)c1ccc(NC[C@@H](N)CS)cc1-c1ccccc1)C(=O)O	?	.	.	-28.4%	7.94µM*	.
CC1(C)CC(=O)C(C(C2=C(O)CC(C)(C)CC2=O)c2cccc(O)c2)C(=O)C1 (configuration not stated)	22.4µM*	1.7%[57.1 µM]	31.6%	15.1%	-19.8%	-30.2%[57.1 µM]
CCOCC(=O)Nc1cc(S(=O)(=O)N2CCOCC2)ccc1N1CCCCC1	11.2µM*	9.2%[57.1 µM]	?	-29.0%	?	-6.1%[57.1 µM]
COc1ccc(C(=S)N2CCOCC2)cc1OC(=O)c1ccccc1	56.2µM*	5.0%	-1.4%	-14.7%	-9.7%	18.2%
Cc1sc2nc3c(SC(C)C(=O)O)cc(C(=O)c4ccccc4O)cn3c(=O)c2c1C (configuration not stated)	50.1µM*	-5.7%	?	-1.5%	-9.1%	-6.4%
Nc1sccc1C(=O)c1ccc(Cl)cc1	?	-11.5%	21.6%	-16.0%	-3.6%	-24.9%
COc1ccc(-c2ccc(SCC(=O)c3cccs3)nn2)cc1	-0.4%	-3.3%	-2.3%	-2.5%	2.0%	11.2%[57.1 µM]
Cc1ccc(/C=[N+](\[O-])c2ccc(N(C)C)cc2)c2nsnc12	-65.2%	-14.4%	?	-8.1%	?	22.4µM*
CN(c1ccccc1C(=O)O)S(C)(=O)=O	-3.5%	2.3%[0.457 µM]	25.7%	-2.8%	-7.8%	20.2%
COc1cccc(C2C=C(c3cccs3)Nc3ncnn32)c1OC (configuration not stated)	50.1µM*	-3.8%	7.2%	-18.8%	-8.9%	?
CCC1(C)Cc2c(sc(NC(=S)NC(=O)c3ccccc3)c2C#N)CO1 (configuration not stated)	-26.4%	4.5%[57.1 µM]	22.8%	-1.3%	-16.3%	?
CCS(=O)(=O)c1ncc(Cl)c(C(=O)Nc2c(C(=O)Nc3cccc(C)c3)oc3ccccc23)n1	.	5.6%	1.3%	0.1%	8.9%	9.3%
COc1ccc(/C=N/N(Cc2ccccc2)c2ccccc2)cc1O	18.2%	-9.2%[57.1 µM]	15.8µM*	-4.9%	?	1.4%[57.1 µM]
CCSC1(SCC)N=C(N)C2(C#N)C(c3ccc(OC)c(OC)c3OC)C12C#N (configuration not stated)	-48.7%	-10.6%	19.5%	19.1%	?	44.7µM*
Cc1ccc(-c2cc(C(=O)OCC(=O)N(C)C3CCS(=O)(=O)C3)c3ccccc3n2)c(C)c1 (configuration not stated)	3.0%	4.3%[57.1 µM]	-18.9%	-16.6%	-24.8%	10.5%[57.1 µM]
SMILES	Sfp PPTase inh	TrxR1 substrate	GLS inh	GCN5L2 inh	VDR inh	rTrxR1 inhibitor
CC1CCN(S(=O)(=O)c2ccc3c(c2)N(CC(=O)N(C)Cc2ccco2)C(=O)CO3)CC1	4.8%	-0.8%	-1.9%	-4.2%	-10.0%	18.7%
CN(C)C1=NC(=O)/C(=C/c2ccc(-c3ccc(S(N)(=O)=O)cc3)o2)S1	35.5µM*	.	.	-9.3%	.	.
COC(=O)C1=C[C@@H](C(=O)OC)[C@@H]2C3=C(C(=O)C2(C)C)[C@H](C)n2c(=O)n(-c4ccccc4)c(=O)n2[C@@H]3C1	2.5%	10.4%	0.3%	.	?	56.2µM*
CN1/C(=C\C(=O)c2cccs2)Sc2ccccc21	50.1µM*	5.7%[57.1 µM]	1.4%	2.0%	-3.5%	17.3%[57.1 µM]
Cc1cc(Oc2ccc3ccccc3c2)nc(SCC(=O)c2ccccc2)n1	-21.7%	-8.4%	-9.4%	-2.8%	2.1%	-10.0%
O=C(O)c1ccc(NC(=S)NC2CCCCC2)cc1	?	-7.4%	2.1%	0.6%	-7.7%	-16.4%
O=c1oc2cc(OCc3ccc([N+](=O)[O-])cc3)ccc2c2c1CCCC2	0.2%	-3.0%	2.3%	15.0%	-1.9%	-1.5%
N#Cc1cccc(NC(=O)N2CC[C@@]3(CCCNC3)C2)c1	79.4µM*	.	.	-13.8%	-14.5%	.
CN(C)CCCn1c(=S)[nH]c2sc3c(c2c1=O)CCCC3	79.4µM*	35.5%	?	1.4%	?	-13.8%
CC(C)c1c(O)nc(SCc2ccc(F)cc2)[nH]c1=O	5.5%	11.2%[57.1 µM]	4.8%	-17.9%	-16.7%	32.4%[57.1 µM]
COC(=O)N/N=C\c1ccc(OC/C=C/c2ccccc2)c(OC)c1	19.2%	3.6%	5.0%	-4.2%	-7.2%	10.8%
COc1ccc(-c2ccc(C(=S)N3CCN(C(C)=O)CC3)o2)cc1	12.6µM*	4.2%	12.7%	2.8%	79.4µM*	-4.5%
COC(=O)c1cccc(NC(=O)c2ccc3c(c2)C(=O)N(C(C)(C)C)C3=O)c1	17.7%	3.1%	6.9%	-4.9%	29.2%	23.4%
NS(=O)(=O)c1ccc(NNC(=O)c2cccs2)cc1	?	-0.4%[57.1 µM]	?	22.4%	39.8%	?
Cc1occc1-c1nnc(SCC(=O)N2CCOCC2)n1Cc1ccco1	89.1µM*	0.6%	1.9%	-7.4%	-2.9%	-1.1%
COC(=O)[C@H](CCSC)NC(=O)c1cccnc1SC	14.1%	0.7%	-2.6%	-2.4%	-14.9%	18.9%
CN(Cc1ccccc1)C(=O)COC(=O)c1ccc(Br)c(S(=O)(=O)N2CCOCC2)c1	.	0.7%	12.7%	-4.6%	4.2%	20.4%
